PriA SSB inh – inhibitors of Klebsiella pneumoniae PriA binding to SSB C-terminal tail, primary screen, biochemical, AlphaScreen | PriA–SSB C-terminal tail interaction (Klebsiella pneumoniae) | AlphaScreen SSBct-PriA binding, biotinylated peptide | inhibition, % at 33 µM | 430,000 compounds, 0.6% hits | AID 1272365, 2023; in the data active = inhibition mostly above about 37%, no sharp cut-off; inactive = mostly below about 20%;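 note: plate controls were negative control peptide for no effect and reference peptide for full effect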
Y pestis TopoI – Yersinia pestis topoisomerase I inhibitors, primary screen, biochemical, cleavage product accumulation, plate reader, single point | DNA topoisomerase I (Yersinia pestis CO92) | Y. pestis Topo-I cleavage product accumulation | activity, % at 10 µM | 360,000 compounds, 0.064% hits; in the data active = activity above about 50%, passing the limit was not always enough
SARS 3CLpro inh – SARS-CoV 3CLpro protease inhibitors, primary screen, biochemical, quenched FRET. Replicase polyprotein 1ab (Severe acute respiratory syndrome coronavirus), P0C6X7. recombinant SARS-CoV 3CLpro, quenched FRET peptide cleavage. inhibition, % at 6 µM. AID 1706, 2009. 290,000 compounds, 0.14% hits; in the data active = inhibition above about 12%
MazF activator – activators of E. coli MazEF toxin-antitoxin RNase, primary screen, biochemical, fluorescence, uHTS; FAM/BHQ RNA-DNA oligo cleavage fluorescence, 5 h; AID 504720, 2011; 350,000 compounds, 0.32% hits; activation, % at 20 µM; in the data active = activation above about 50%
Target sequence (P0AE70 whole entry, looked up): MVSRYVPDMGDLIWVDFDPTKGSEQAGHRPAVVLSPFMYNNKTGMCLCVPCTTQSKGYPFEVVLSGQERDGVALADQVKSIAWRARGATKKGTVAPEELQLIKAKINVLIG
* hit, by the source's call; · = not tested or not shown; + = active, no number. This is a sample that favours compounds with a hit; in the whole collection about 0.9% have one here.

SMILES	PriA SSB inh	Y pestis TopoI	SARS 3CLpro inh	MazF activator
CCOc1cc(/C=C2/C(=N)N3OC(C)=CC3=NC2=O)ccc1OC(=O)c1ccco1	-12	-7	5	49
CSc1cccc(NC(=O)Cn2nc3ccc(SC4CCCCC4)nn3c2=O)c1	-13	·	·	·
Cc1ccc(NC(=O)COC(=O)CCc2c[nH]c3ccccc23)cc1[N+](=O)[O-]	40*	13	1	1
COc1cccc(N2C(=O)[C@H]3C(C(=O)c4cnccn4)=NN[C@H]3C2=O)c1	-8	-6	3	-61
O=C(c1ccc(Cl)s1)N(CCCn1ccnc1)c1nc2c(F)cccc2s1	38*	·	·	·
NC(=O)c1c(NC(=O)c2ccccc2)sc2c1CCN(Cc1ccccc1)C2	-15	-7	1	116*
O=C(Nc1nc2c(s1)CN(C(=O)[C@@H]1COc3ccccc3O1)CC2)c1ccccn1	-4	·	·	·
CC(C)c1ccc(-n2nnc(C(=O)N3CCCCC3)c2-n2cccc2)cc1	-5	·	·	·
CN(C)C(=O)Oc1cc2ccccc2cc1OC(=O)N(C)C	-6	·	·	·
CN(C)CCCNC(=O)c1ccc(-c2cc(O)c3ncccc3c2)cc1	83*	-10	·	10
CN(c1ccccc1)S(=O)(=O)c1ccc(C(=O)Nc2nc(-c3ccccn3)cs2)cc1	52*	·	·	·
Cc1cccc(C(=O)N(Cc2nc3ccccc3c(=O)[nH]2)C2CCCCC2)c1	-5	54*	3	4
O=c1cc(O)c2ncccc2[nH]1	129*	·	·	·
Brc1ccc(CSc2cn(Cc3ccc(Br)cc3)c3ccccc23)cc1	-10	·	·	·
Cc1cccc2sc(N(CCCN(C)C)C(=O)c3ccc(Cl)s3)nc12	-1	4	5	7
COc1cc2c(cc1OC)C1=NC(=O)CN1C(SCc1ccccc1C)=N2	14	42	6	1
COc1ccc(Nc2ccc3c(c2)=NC2(CCCCC2)[N+]=3[O-])cc1	65*	-6	-1	3
Cc1ccc(NC(=O)c2ccncc2)c(C(=O)O)c1	-38	·	·	·
COc1cccc(C(=O)Nc2nc(-c3nc4ccccc4s3)cs2)c1OC	-23	·	·	·
Cc1ccc(O)c2ncccc12	36	·	·	·
Cc1ccc(C(N)=NOC(=O)N2c3ccccc3Sc3ccccc32)cc1	57*	·	·	·
CC1CCc2oc3c(cc(NS(=O)(=O)c4ccc(Br)cc4)c4ccccc43)c2C1 (configuration not stated)	37*	·	·	·
Cn1c(=O)oc2ccc(S(=O)(=O)NCc3ccc(C(=O)c4ccsc4)s3)cc21	-6	·	·	·
CC1=NN(c2ccc(C(F)(F)F)cn2)C(=O)C1	45*	-2	-1	5
O=C(CF)NC(Nc1cccc2cccnc12)C(Cl)(Cl)Cl (configuration not stated)	73*	-13	-8	1
SMILES	PriA SSB inh	Y pestis TopoI	SARS 3CLpro inh	MazF activator
O=C(O)c1ccccn1	55	-5	·	8
COc1ccccc1N1CCN(CC(O)COc2ccc(Cl)cc2Cl)CC1 (configuration not stated)	-18	·	·	·
COC(=O)c1ccc(OCC2c3cc(OC)c(OC)cc3CCN2C(=O)c2cc(Cl)ccc2[N+](=O)[O-])cc1 (configuration not stated)	9	·	·	·
Cn1c(=O)c2c(SCc3cccnc3)nc(C3CCCC3)nc2n(C)c1=O	7	·	·	·
O=C(NCCn1nc(-n2cncn2)ccc1=O)c1cc(-c2cccs2)on1	-12	·	·	·
O=C(CN1C(=O)COc2ccccc21)Nc1ccc(Cl)cc1	52*	·	·	·
Nc1c(C(=O)c2ccc(Cl)cc2)sc2nc3c(cc12)CCC3	-21	-3	-4	70*
O=C(CSc1ccccn1)Nc1cccc([N+](=O)[O-])c1	-9	-5	2	6
O=C(NCC[C@H](O)c1cc2ccccc2o1)c1ccoc1	-3	·	·	·
O=C(CCSCc1ccc(Cl)cc1)NCCC1=CCCCC1	-2	65*	4	-4
COc1cc(C=NO)nc(-c2ccccn2)c1	83*	3	·	3
Clc1c(CSc2nnc(-c3ccccc3)o2)nc2ccc(Br)cn12	4	·	·	·
CN1C(=O)Cc2cc(NC(=O)c3ccc(Br)o3)ccc21	-22	·	·	·
Cc1ccccc1Cn1cc(S(=O)(=O)CC(=O)Nc2cccc(C)c2C)c2ccccc21	15	·	·	·
O=C(NN=CC1C(=O)NC(=S)N(c2ccccc2)C1=O)c1cc(Br)c(O)c(Br)c1 (configuration not stated)	62*	·	·	·
CN(CC(=O)Nc1ccccc1Oc1ccccc1)Cc1ccccc1F	-16	60*	1	-2
CCCN1CCCc2cc(CCNC(=O)c3ccccc3OCC)ccc21	74*	·	·	·
c1ccc(-c2nc(-c3ccccn3)nc(-c3ccccn3)n2)nc1	-12	8	5	5
COC(=O)c1c[nH]c2c1-c1cc(C(=O)OCc3ccccc3)n(S(=O)(=O)c3ccc(C)cc3)c1C(=O)C2=O	-17	-11	·	75*
Cn1c(=O)cc2c3c(c(Br)ccc31)C(=O)c1ccccc1-2	-28	·	·	·
O=[N+]([O-])c1ccc(O)c2ncccc12	133*	6	4	-1
CC(C)OC(=O)C(C)(C)Oc1ccc(C(=O)c2ccc(Cl)cc2)cc1	-30	53*	-2	-3
COc1ccc(N=c2cc(-c3ccc(O)cc3)oc3ccccc23)cc1	42*	-2	-3	27
O=C(O)c1cccc(-c2ccc(/C=c3/sc4nc5ccccc5n4c3=O)o2)c1	·	-2	7	581*
O=C(CSc1nnc2ccc(-c3cccnc3)nn12)NCc1ccco1	-6	·	·	·
SMILES	PriA SSB inh	Y pestis TopoI	SARS 3CLpro inh	MazF activator
O=[N+]([O-])c1ccc(N2CCCCC2)cc1O	74*	·	·	·
CCOC(=O)C1=C(O)/C(=C/c2cn(CC(=O)NCC3CCCO3)c3ccccc23)SC1=Nc1ccc(C)cc1 (configuration not stated)	4	-2	0	+
Cc1cc(NC(=O)c2ccc(=O)[nH]c2)ccc1F	-8	·	·	·
CCCN1CCCc2cc(CCNC(=O)COc3ccccc3C)ccc21	68*	·	·	·
CSc1ccccc1OCc1cc(C(=O)N2CCN(c3ccccc3)CC2C)no1 (configuration not stated)	-11	34	3	-9
CC12CC(NC(=O)N1c1cccc(C(=O)Nc3ncn[nH]3)c1)c1ccccc1O2 (configuration not stated)	9	2	1	59*
N#C/C(=C\c1c[nH]c2ccccc12)C(N)=O	-4	3	4	-2
CC(C)OC(=O)c1c2c(n3ccccc13)C(=O)c1ccccc1C2=O	18	8	2	175*
